Bioassay records as filed in PubChem BioAssay.
A selection: hits, their analogues and other compounds. The true share with any hit is near 2.2%.
p53 PUMA act: re-activators of the mutant p53 pathway. activation, % at 9.98 µM. SW480 PUMA-promoter luciferase, p53 mutant reactivation. hit rate 1.5% among 28,000; in the data active = activation above about 52%; inconclusive = no clear call, values can overlap the other calls
ID4 binder: ID4 (human) binding | calls only | small molecule microarray, Flag-ID4 binding, fluorescence F/B | P47928 | hit rate 1.2% among 31,000; call rule not given here;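 also: a binder raises fluorescence above local background on the spot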
Target sequence (P47928 whole entry, looked up): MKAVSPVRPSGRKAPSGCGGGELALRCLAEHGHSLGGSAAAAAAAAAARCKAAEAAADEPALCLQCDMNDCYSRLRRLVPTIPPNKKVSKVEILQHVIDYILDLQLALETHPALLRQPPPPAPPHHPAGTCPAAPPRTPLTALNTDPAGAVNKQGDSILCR
Starred values were filed as active, the others as inactive.

COc1ccccc1NC(=O)CNC(=O)c1ccccc1F was read as p53 PUMA act 6.4 and ID4 binder inactive.
`Cc1ccccc1C(=O)Nc1ccc(OCC(=O)O)cc1` gave p53 PUMA act -7.8 and ID4 binder active.
Screening Cc1ccc(NC(=O)CSc2c(C)n[nH]c2C)cc1Cl returned p53 PUMA act -4.7 and ID4 binder inactive.
Screening Cc1cc(NC(=O)c2nn3cccnc3c2Cl)no1 returned p53 PUMA act 4.5 and ID4 binder inactive.
CCCn1c(NCc2cccc(OC)c2O)nc2ccccc21 was read as p53 PUMA act 21.4 and ID4 binder inactive.
Cn1c(SCC(=O)Nc2ccc(Br)c(Cl)c2)nnc1-c1ccccc1F was read as p53 PUMA act -14.6 and ID4 binder inactive.
CC(C)(C)S(=O)(=O)Cc1nc(-c2cccc(F)c2)cs1 was read as p53 PUMA act 34.7 and ID4 binder inactive.
Screening CCc1cc2c(SCC(=O)c3ccc(C)cc3)ncnc2s1 returned p53 PUMA act 64.9* and ID4 binder inactive.
Screening C[C@H](CO)N1C[C@H](C)[C@H](CN(C)Cc2cccc(C(=O)O)c2)Oc2cc(C3=CCCC3)ccc2S1(=O)=O returned p53 PUMA act 3.2 and ID4 binder inactive.
For N#CCCCN1C(=O)C(O)(CC(=O)c2ccc(Br)s2)c2ccccc21 (stereo not given) the results were p53 PUMA act -5.8 and ID4 binder active.
`COC(=O)Nc1sc2c(c1C(=O)NCc1ccco1)CCC2` gave p53 PUMA act 1.9 and ID4 binder inactive.
`Cn1nnnc1SCC(=O)Nc1ccc(C(=O)O)cc1` gave p53 PUMA act -4.2 and ID4 binder inactive.
For Cc1cc(Cl)ccc1OCC(=O)Nc1cccc(NC(=O)c2ccccc2C)c1 the results were p53 PUMA act 57.2* and ID4 binder inactive.
For CCC(=O)N(C(=O)CC)c1cc2oc3ccccc3c2cc1OC the results were p53 PUMA act -1.7 and ID4 binder inactive.
C[C@@H]1CN([C@H](C)CO)C(=O)c2cc(-c3cccnc3)cnc2O[C@H]1CN(C)C was read as ID4 binder inactive.
Screening Cc1ccc(O)c(NC(=O)c2nc3ncccn3n2)c1 returned p53 PUMA act 57.5* and ID4 binder inactive.
`O=C(O)CCC(=O)Nc1cccc(C(F)(F)F)c1` gave p53 PUMA act -6.3 and ID4 binder inactive.
CN1CCN(S(=O)(=O)c2ccc(Sc3nc4ccccc4[nH]3)c3nsnc23)CC1 was read as p53 PUMA act -4.7 and ID4 binder active.
O=C(Cn1cnc2ccccc2c1=O)Nc1cc(Cl)c(Cl)cc1Cl was read as p53 PUMA act 0.8 and ID4 binder inactive.
`O=C(NCc1cccnc1)c1cccc(NC(=O)c2ccco2)c1` gave p53 PUMA act -1.9 and ID4 binder active.
Screening COc1ccc(OC)c(NC(=O)c2ccc(CSc3nnc(C)s3)cc2)c1 returned p53 PUMA act 61.8* and ID4 binder inactive.
`Cc1cccc(NC(=O)c2ccccc2OCC(=O)Nc2cccc([N+](=O)[O-])c2)c1C` gave p53 PUMA act -4.5 and ID4 binder inactive.
COC(=O)c1ccccc1NC(=O)COc1ccc(C)cc1C was read as p53 PUMA act 4.3 and ID4 binder inactive.
`CC(C)(C)C(=O)CSc1ncnc2sc3c(c12)CCCC3` gave p53 PUMA act 71.0* and ID4 binder inactive.
For O=S(=O)(N[C@@H]1CCCN(Cc2ccc(OCCO)cc2)C1)c1ccc2ccccc2c1 the results were ID4 binder inactive.
`O=C(C1CCCO1)N1N=C(c2c(-c3ccccc3)c3cc(Cl)ccc3[nH]c2=O)CC1c1ccco1` (stereo not given) gave p53 PUMA act -20.1 and ID4 binder inactive.
Screening COc1c(N2CCNC(C)C2)c(F)cc2c(=O)c(C(=O)O)cn(C3CC3)c12 (stereo not given) returned ID4 binder active.
Screening O=C(CSc1nnnn1-c1ccccc1)Nc1cccc(C(=O)O)c1 returned p53 PUMA act -7.6 and ID4 binder inactive.
CN(Cc1nc(-c2cccc([N+](=O)[O-])c2)no1)S(=O)(=O)c1ccccc1 was read as p53 PUMA act 20.1 and ID4 binder inactive.
Screening CC1(CO)CC(O)CC2(C)C3=C(CCC12)C(=O)OC3 (stereo not given) returned ID4 binder inactive.
CN1CCN(C(=S)SCC(=O)Nc2nc(=O)c3ccccc3s2)CC1 was read as p53 PUMA act -1.5 and ID4 binder inactive.
